# Reference: PubChem BioAssay AID488841 (Sanford-Burnham Center for Chemical Genomics, 2010)
# Among all 1,400 compounds or so, about 380 (27%) were called active. The list shows a part of the results. A number with no mark means an inactive call.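 The calls were made as follows: active = mean inhibition above 50% across duplicate retests at 10 µM; inactive = the rest.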
# Experiment: yeast NALP1 reporter signal suppression – S. cerevisiae, luminescence, single concentration, NALP1 inhibitor project, confirmation (AID 488841);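 also: plate controls were DMSO in galactose medium for no effect and cells in plain SD medium for full effect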
# Conditions: S. cerevisiae NALP1/ASC/Caspase-1 reporter, beta-gal luminescence; at 10 µM; active compounds read high
row,Compound,inhibition
1,N#CC1=C(N)Oc2n[nH]c(-c3cccs3)c2C1C1CCCCC1 (centres undefined),35.7%
2,C=CCc1cc(Cl)ccc1OCCNCCCOC,45.8%
3,COC(=O)C(CCSC)NC(=O)Cn1ncc2c(=O)oc3ccccc3c21 (centres undefined),35.1%
4,CC1=C(C(=O)Nc2ccc(Cl)cc2)C(c2ccco2)NC(=O)N1 (centres undefined),23.4%
5,COC(=O)c1cc(=O)n(-c2ccc(F)cc2)c(=Nc2ccc(F)cc2)s1,33.2%
6,COC(=O)N/N=C(\C)c1ccc2ccccc2c1OC(F)F,55.9% (active)
7,COc1ccccc1N1CCN(C(=O)CSc2ncnc3scc(-c4ccccc4)c23)CC1,47.8%
8,COC(=O)c1ccccc1SC1CC(=O)N(c2ccccc2)C1=O (centres undefined),40.2%
9,COc1ccc(-c2csc(N3C(=O)C4C5c6ccccc6C(c6ccccc65)[C@@H]4C3=O)n2)cc1 (some centres undefined),45.8%
10,O=C(NNC(=O)c1ccc(-c2ccccc2)cc1)Nc1ccc(F)cc1F,20.4%
11,C/C(=N\NC(=O)c1csc(C)c1C)c1ccc(Cl)s1,40.9%
12,CC(=O)c1ccc(NC(=O)/C=C/c2ccc(C)cc2)cc1,48.6%
13,Cc1ccc(/C(N)=N/OC(=O)c2cccs2)cc1,57.2% (active)
14,Cc1c(NC(=O)c2cc3c(s2)-c2ccccc2OC3)cccc1[N+](=O)[O-],34.7%
15,Cc1ccc(N2C(=O)CC(Sc3ccccc3C(=O)O)C2=O)cc1 (centres undefined),40.4%
16,CCOc1nnc(C)c2c(C)n(-c3cccc(Cl)c3)nc12,25.5%
17,O=[N+]([O-])c1ccc2cn(-c3ccccc3)nc2c1,40.4%
18,O=C(CSc1nnnn1C1CCCCC1)N1c2ccccc2Sc2ccccc21,35.8%
19,CCN1/C(=C/c2ccc3cc(C)ccc3[n+]2CC)Sc2ccccc21,101% (active)
20,CN(C)CCN(Cc1ccccc1)c1nccc(N(C)C)c1C#N,25.1%
21,CCCCSc1nnc(CCNC(=O)OC(C)(C)C)o1,42.2%
22,CCCNCC1COc2ccccc2O1 (centres undefined),31.2%
23,N/C(Cc1ccc(Cl)cc1)=N\OC(=O)C1CCCCC1,46.6%
24,COc1ccc2c(c1)C1=NN(/C(C)=C/C(C)=O)C(c3ccc(F)cc3)C1CC2 (centres undefined),42.4%
25,CCOc1cc(CNC2CCCC2)cc(Cl)c1OCc1ccc(F)cc1,50.7% (active)
26,CCN1/C(=C/C=C/C=C/c2sc3ccccc3[n+]2CC)Sc2ccccc21,51% (active)
27,OC(CN1CCCCC1)Cn1c2ccc(Cl)cc2c2cc(Cl)ccc21 (centres undefined),52.5% (active)
28,COc1cccc(/C=N/NC(=O)CCc2c(C)n[nH]c2C)c1,25.8%
29,CCC1(CC)Cc2ccccc2C(Nc2c(C)n(C)n(-c3ccccc3)c2=O)=N1,21.4%
